# Assay results from PubChem BioAssay AID1006 (Sanford-Burnham Center for Chemical Genomics, 2008).
# About 3,000 (1.5%) of roughly 200,000 compounds were called active.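 The calls were made as follows: active = inhibition above about 50% when tested at 10 µM (limit read from the data); inactive = the rest.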 The full list was thinned out, with actives kept by preference.
# Target: Luciferin 4-monooxygenase (Photinus pyralis) (UniProt P08659)
# Assay: firefly luciferase enzyme inhibitors, primary screen, artefact control for luciferase-based inhibitor screens, biochemical, luminescence, ATPLite (AID 1006)
# Conditions: 10 min, at 10 µM, stronger effect = higher value
# Luciferin 4-monooxygenase (Photinus pyralis), sequence (P08659 whole entry, looked up): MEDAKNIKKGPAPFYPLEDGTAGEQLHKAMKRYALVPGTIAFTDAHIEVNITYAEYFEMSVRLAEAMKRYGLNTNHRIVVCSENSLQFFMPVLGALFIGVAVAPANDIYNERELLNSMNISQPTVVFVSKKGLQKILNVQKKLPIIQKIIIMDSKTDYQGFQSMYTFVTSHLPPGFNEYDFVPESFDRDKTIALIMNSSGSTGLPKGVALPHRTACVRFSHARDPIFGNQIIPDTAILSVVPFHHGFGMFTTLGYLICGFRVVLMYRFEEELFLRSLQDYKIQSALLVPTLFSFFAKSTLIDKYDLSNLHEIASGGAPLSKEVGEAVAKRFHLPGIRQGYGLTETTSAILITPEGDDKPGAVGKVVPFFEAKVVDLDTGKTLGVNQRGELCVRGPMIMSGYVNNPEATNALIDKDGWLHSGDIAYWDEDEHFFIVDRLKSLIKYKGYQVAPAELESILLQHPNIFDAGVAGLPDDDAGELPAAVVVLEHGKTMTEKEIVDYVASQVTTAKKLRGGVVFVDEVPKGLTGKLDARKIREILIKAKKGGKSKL
row,Compound,inhibition
1,O=C(CCCN1C(=O)/C(=C\c2ccco2)SC1=S)Nc1cccc2ccccc12,-1.3% (inactive)
2,CCOC(=O)c1c(C)[nH]c2c1-c1ccccc1C(=O)C2=O,-5.3% (inactive)
3,O=C(/C=C\NCC(=O)c1ccccc1)c1ccccc1,14.5% (inactive)
4,COc1ccc(C(=O)OCC(=O)NC(=O)CCSc2ccccc2)cc1,-0.8% (inactive)
5,c1csc(-c2nc(-c3ccncc3)no2)c1,17.7% (inactive)
6,COc1cc(C(=S)NC2CCCCC2)ccc1O,-2.8% (inactive)
7,COCCn1c(C)cc(C2=NNC(=Nc3ccc(F)cc3)SC2)c1C,17.9% (inactive)
8,O=C(NNc1cc(Cl)ccc1Cl)c1cccnc1Cl,-7.9% (inactive)
9,Cc1cccc(NC(=O)Nc2ccc3c(c2)OCO3)n1,55% (active)
10,CC(=O)Nc1ccc(-c2cn3cccnc3n2)cc1,6.6% (inactive)
11,COc1ccc(N2CCN(C(=O)CSc3nc4cc(OC)c(OC)cc4cc3C#N)CC2)cc1,-6.5% (inactive)
12,CN(C)C=NC(=O)c1cccn1-c1ncc(C(F)(F)F)cc1Cl,-1.5% (inactive)
13,Cc1cc(/C=C2/C(=N)N3C(=NC2=O)SN=C3S(C)(=O)=O)c(C)n1-c1ccccc1,89.9% (active)
14,CCC(=O)N1CCC(C(N)=O)(N2CCCCC2)CC1,-4.7% (inactive)
15,CC(C)c1cc(C(N)=O)c(NC(=O)c2cccc(COc3ccc(Br)cc3)c2)s1,-2.6% (inactive)
16,c1ccc2c(NC3C4CC5CC(C4)CC3C5)nc(N3CCOCC3)nc2c1 (centres undefined),-8.2% (inactive)
17,CCOc1ccc(/C=N/Nc2nncc(-c3ccccc3)n2)cc1OC,9.9% (inactive)

row,Compound,inhibition
1,COc1cccc(C(=O)Nc2ccc(NC(=O)c3ccco3)cn2)c1,6.5% (inactive)
2,O=C(Nc1ccc(-c2ccc3nncn3n2)cc1)C1CCCCC1,26.9% (inactive)
3,CC(=O)Nc1ccc(/C=N/NC(=O)c2cccs2)cc1,42.4% (inactive)
4,Cc1cc(C(=O)COC(=O)CCCN2C(=O)c3ccccc3C2=O)c(C)n1C,8.4% (inactive)
5,c1c2c(cc3sc(N4CCCCC4)nc13)OCCO2,92.9% (active)
6,COc1ccc(C(=O)/C=C/Nc2ccccn2)cc1,92.4% (active)
7,COc1ccc(-n2cc(CNC3CCOCC3)c(-c3cccc(F)c3)n2)cc1,-2.3% (inactive)
8,O=C(C1=C[C@H](c2coc3ccccc3c2=O)C[C@H](OCc2ccc(CO)cc2)O1)N1CCN(Cc2ccccc2)CC1,-6.2% (inactive)
9,O=C(CN1CCN(S(=O)(=O)/C=C/c2ccccc2)CC1)Nc1ccc(N2CCOCC2)cc1,-7.8% (inactive)
10,Cc1occc1C(=O)Nc1nnc(C2CCCCC2)s1,-4% (inactive)
11,CCN(CC)C(=O)Oc1ccc(OC(=O)N(CC)CC)cc1,1.5% (inactive)
12,Cc1cc(F)ccc1S(=O)(=O)N1CCCOC1CNC(=O)C(=O)NCCC1=CCCCC1 (centres undefined),-3.9% (inactive)
13,CCOC(=O)CSc1nnc(-c2ccc([N+](=O)[O-])cc2)o1,3% (inactive)
14,O=C(O)c1ccc2c(c1)C(=O)N(c1ccc(/C=C/C(=O)c3ccccc3)cc1)C2=O,-0.5% (inactive)
15,CC(=O)Nc1ccc(S(=O)(=O)NCC(=O)OCc2cc(=O)oc3ccc4ccccc4c23)cc1,-3.3% (inactive)
16,COC(=O)C1C(=O)c2c([nH]c(C(=O)OCCSC)c2C)CC1C (centres undefined),50.1% (active)
17,Cc1nnc(N/N=C/C2CC=CCC2)[nH]c1=O (centres undefined),-4% (inactive)
